# Activity calls are given as the source filed them.
# Tests used:
# [1] = A549 cell viability effects, profiling panel, calcein-AM fluorescence, 48 h, basal (AID 1162); conditions: higher = more signal
# [2] = adipocyte viability effects, profiling panel, cell-based, 3T3-L1 adipocytes, calcein-AM fluorescence, 48 h, basal (AID 1163); conditions: 3T3-L1 adipocytes viability, higher = more signal
# [3] = HepG2 cell viability effects, profiling panel, calcein-AM fluorescence, 48 h, basal (AID 1164); conditions: higher = more signal
# [4] = MM1S cell viability effects, profiling panel, calcein-AM fluorescence, 48 h, basal (AID 1165); conditions: higher = more signal;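 note: viability of MM1S multiple myeloma cells under basal unstimulated conditions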
# [5] = basal RPMI8226 viability, no added stimulus, profiling panel, cell-based, calcein-AM fluorescence, 48 h, PK04 Diversity Set (AID 1166); conditions: RPMI8226 myeloma viability, higher = more signal;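 note: cells grown under basal conditions without added stimulus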
# [6] = basal HepG2 mitochondrial membrane potential changes, profiling panel, cell-based, JC-1 fluorescence, 24 h, 100 nL compound (AID 1167); conditions: higher = more signal
# [7] = basal 3T3-L1 adipocyte mitochondrial potential changes, profiling panel, cell-based, JC-1 fluorescence, 3T3-L1 adipocytes, 24 h, 100 nL compound (AID 1168); conditions: JC-1 mitochondrial fluorescence, higher = more signal, called active from +8 up or from −8 down
# [8] = basal RPMI8226 mitochondrial membrane potential changes, profiling panel, cell-based, JC-1 fluorescence, 24 h, 100 nL compound (AID 1169); conditions: RPMI8226 myeloma, JC-1 mitochondrial potential fluorescence, higher = more signal
# [9] = basal MM1S mitochondrial membrane potential changes, profiling panel, cell-based, JC-1 fluorescence, 24 h, 100 nL compound (AID 1170); conditions: higher = more signal
# [10] = A549 lung cancer cell viability effects, profiling panel, resazurin fluorescence, 24 h, PK04 Diversity Set (AID 1171); conditions: higher = more signal, called active from +8 up or from −8 down
# Note: test concentration not given here.
Compound,z-score [1],z-score [2],z-score [3],z-score [4],z-score [5],z-score [6],z-score [7],z-score [8],z-score [9],z-score [10]
CCCCC(O)C1C=CC2C(=O)N(C3CCCCC3)C(=O)C2N1Nc1ccc(OC)cc1 (stereo not given),-0.875,0.325,-0.572,0.0802,-1.22,-0.307,-0.109 (inactive),-0.111,0.024,0.112 (inactive)
COc1ccccc1CN1C(=O)c2ccccc2[C@@H](C(=O)NCCN2CCOCC2)[C@@H]1c1ccc(CO)cc1,0.61,0.0251,0.556,-0.231,-0.55,2.15,0.364 (inactive),0.711,-0.691,1.33 (inactive)
Cc1cc(C)cc(N2C(=O)CS(=O)(=O)C2c2cccc([N+](=O)[O-])c2)c1 (stereo not given),1.26,0.869,1.41,0.871,1.47,0.994,0.76 (inactive),-0.327,-0.744,-0.913 (inactive)
CCCC[C@H]1OB(O)C[C@H]2C1=C(C)C[C@H]1C(=O)N(Cc3ccccc3)C(=O)[C@H]12,0.601,0.379,-0.152,-0.551,-0.0458,-0.432,0.203 (inactive),-0.333,0.625,0.174 (inactive)
COC(=O)[C@@]1(Cc2ccccc2)[C@H]2c3cc(C(=O)N(C)C)n(Cc4cc(C)n(C)n4)c3C[C@H]2CN1C(=O)c1ccccc1,-0.997,0.461,0.0271,-0.47,-0.965,1.17,-1.24 (inactive),-0.0807,0.0916,-0.236 (inactive)
[N-]=[N+]=Nc1ccccc1[C@@H]1OC(c2ccc(OCCCO)cc2)=N[C@]1(CCS(=O)(=O)c1ccccc1)C(=O)N1CCOCC1,1.53,0.293,1.33,0.0503,-0.908,0.431,0.406 (inactive),-0.746,-0.799,-0.549 (inactive)
CCOC(=O)C[C@H]1[C@H](OC(=O)c2ccccc2-c2ccccc2)[C@@H](NC(=O)Cc2ccc(OC)cc2)c2cc(OCCCO)ccc2N1C(=O)c1ccccc1,0.369,-0.8,0.41,-0.0609,0.0629,0.915,0.0962 (inactive),-0.0457,0.213,0.407 (inactive)
CCCNC(=O)[C@@H]1c2ccccc2C(=O)N(Cc2ccccc2)[C@H]1c1ccc(CO)cc1,0.756,1.38,0.817,-0.183,0.502,2.12,-1.28 (inactive),-0.681,-0.549,0.528 (inactive)
NCCCCCNC(=O)[C@H]1C[C@H]2C(=O)NCC(=O)N2[C@H]1c1cccc(OCCO)c1,1.5,0.118,0.79,0.892,0.857,0.538,1.18 (inactive),-0.164,-0.158,0.547 (inactive)
COc1ccc(C(=O)Nc2cccc(CN3C(=O)[C@@]4(O[C@@H](CCn5cc(CCO)nn5)[C@H]([Si](C)(C)c5ccc(OC)cc5)[C@H]4C)c4ccccc43)c2)cc1,-1.31,-0.599,-4.58,-2.88,-4.33,0.254,0.285 (inactive),-0.136,-2.3,-4.55 (inactive)
CC(C)=CCCC(C)=CC(O)C1C=CC2C(=O)N(c3ccccc3)C(=O)C2N1Nc1ccccc1 (stereo not given),-0.846,-1.34,-0.731,-1.77,-1.02,-2,0.224 (inactive),-0.222,-0.236,-0.518 (inactive)
C=C(CCCC)/C(=C/C[C@H](OC(C)=O)c1ccc(CO)o1)c1cnc2ccccc2c1,0.0278,-0.229,0.311,-2.01,-0.889,-1.04,-0.779 (inactive),-0.143,-0.238,0.398 (inactive)
CCCCCN1CC=CC23O[C@@H]4/C=C\CCCOC(=O)C4[C@H]2C(=O)N(CCCCCCO)[C@@H]3C1=O (stereo not given in full),1.26,2.1,1.54,1.37,1.97,0.482,-0.462 (inactive),0.521,-1.09,0.4 (inactive)
O=C1O[C@H](c2ccccc2)[C@H](c2ccccc2)N2[C@H]1[C@@H](C(=O)O)[C@]1(C(=O)Nc3ccc(C#CC4(O)CCCCCC4)cc31)[C@H]2c1ccc(OCCO)cc1,0.82,0.287,0.293,-1.99,-0.216,-1.82,-1.07 (inactive),-0.559,-0.683,-0.0693 (inactive)
CC(C)(C)OC(=O)CC[C@@]1(C(=O)NCCN2CCOCC2)N=C(c2ccc(OCCCO)cc2)O[C@@H]1c1ccccc1,0.694,0.571,0.564,0.586,1.26,-0.0256,0.66 (inactive),-0.707,-0.514,-0.24 (inactive)
COc1cc2c(cc1OC)CN(C(=O)[C@@H]1[C@H]3C(=O)O[C@H](c4ccccc4)[C@H](c4ccccc4)N3[C@H](c3ccccc3OCCO)[C@@]13C(=O)Nc1ccc(C#CCNC(N)=O)cc13)CC2,1.12,1.62,0.871,0.52,0.625,-1.74,1.63 (inactive),-0.423,-0.322,-0.532 (inactive)
CC(C)C[C@@H]1NC(=O)[C@H]2C[C@@H](C(=O)NCCCCCNC(=O)CS)[C@@H](c3cccc(OCCO)c3)N2C1=O,0.546,-0.206,-0.158,-1.11,-0.768,-0.0747,-0.362 (inactive),0.565,0.975,0.276 (inactive)
CC(C)NC(=O)[C@@]1(Cc2ccccc2I)c2ccccc2C(=O)N(Cc2ccccc2)[C@H]1c1ccc(CO)cc1,-0.547,-0.405,-0.513,0.525,-0.651,0.798,-1.19 (inactive),-0.638,-0.715,1.29 (inactive)
O=C1O[C@@H](c2ccccc2)[C@@H](c2ccccc2)N2[C@@H](c3ccccc3OCCO)[C@]3(C(=O)Nc4ccc(C#CC5(O)CCCCCC5)cc43)[C@@H](C(=O)Nc3nc4ccccc4s3)[C@H]12,-1.49,0.601,-3,-3.22,-4.17,-2.67,2.71 (inactive),-0.863,-1.41,-1.34 (inactive)
CC(C)CNC(=O)[C@@]1(c2ccc([N+](=O)[O-])cc2)CC(=O)N(CC23CC4CC(CC(C4)C2)C3)[C@@H]1c1ccc(CO)cc1,-0.642,1.57,-0.715,-2.68,-3.66,0.0331,0.226 (inactive),-1,0.857,-2.47 (inactive)
COCCOC(=O)N1C(=O)[C@@]2(c3cc(C#CCNC(N)=O)ccc31)[C@H](C(=O)N1CCc3cc(OC)c(OC)cc3C1)[C@H]1C(=O)O[C@H](c3ccccc3)[C@H](c3ccccc3)N1[C@@H]2c1ccc(OCCO)cc1,-0.21,0.743,-0.0192,0.128,0.115,-0.691,1.66 (inactive),-0.468,-0.864,0.0245 (inactive)
O=C(CS)NCCCCCCNC(=O)[C@H]1C[C@H]2C(=O)NCC(=O)N2[C@H]1c1ccc(O)cc1,0.324,0.277,0.555,-0.31,0.325,-0.32,-0.607 (inactive),-0.645,-0.459,-0.27 (inactive)
Cc1ccc([C@H]2[C@H](C(=O)O)[C@H](Sc3ccccc3)[C@@H](C(C)C)N2S(=O)(=O)c2ccc(C)cc2)cc1,-0.74,-0.594,-0.447,-0.0237,-0.802,-1.63,0.327 (inactive),-0.199,-0.437,-0.064 (inactive)
COCCOC(=O)N1C(=O)[C@@]2(c3cc(C#CCC(C(=O)OC)C(=O)OC)ccc31)[C@H](c1ccccc1OCCO)N1[C@H](c3ccccc3)[C@H](c3ccccc3)OC(=O)[C@H]1[C@@H]2C(=O)N1CCc2cc(OC)c(OC)cc2C1,0.178,1.76,-0.821,-0.906,-0.756,-0.0323,2.21 (inactive),-0.833,-0.702,1.34 (inactive)
Cc1ccccc1C(O)C1C=CC2C(=O)N(C)C(=O)C2N1N1CCCCC1 (stereo not given),-0.578,-1.18,-0.979,-0.587,-0.436,-1.64,-1.01 (inactive),0.207,0.201,-0.464 (inactive)
COc1ccc(NN2C(C(O)c3ccc(OC)c(OCc4ccccc4)c3)C=CC3C(=O)N(C4CCCCC4)C(=O)C32)cc1 (stereo not given),0.412,-0.714,0.337,-0.257,0.0417,0.348,0.353 (inactive),0.0161,-1.33,0.817 (inactive)
COCC1=C2[C@@H](CCc3ccccc3)OB(O)C[C@@H]2[C@@H]2C(=O)N(Cc3ccccc3)C(=O)[C@@H]2C1,0.0476,0.873,0.128,-1.51,-0.138,-1.59,-0.897 (inactive),-0.812,0.24,0.21 (inactive)
C=CCC(OC(C)=O)[C@@H]1[C@@H](N(Cc2ccc(-c3ccccc3)cc2)C(=O)Cc2ccc(OC)cc2)c2cc(OCCCO)ccc2N1C(=O)c1ccc2ccccc2n1 (stereo not given in full),-0.072,0.273,0.978,0.0474,-0.295,2.56,-0.269 (inactive),0.651,0.789,0.902 (inactive)
COC(=O)[C@@]1(Cc2ccccc2)[C@H]2c3cc(C(=O)N4CCCC4)n(Cc4ccc(C)o4)c3C[C@H]2CN1C(=O)c1ccccc1,-1.25,0.726,0.252,-1.47,-2.33,1.78,-0.753 (inactive),-1.02,-0.449,-0.646 (inactive)
C=C(CCCC)C(=O)CC[C@H](OC(=O)c1cccnc1)c1cccc(OCCO)c1,0.952,0.136,0.316,-3.35,-2.66,1.39,0.139 (inactive),-0.726,-0.592,0.358 (inactive)

# From PubChem BioAssay
